# Calls of active or inactive are those of the source.
# Columns and labels:
# [1] = binders of probe aFSTL3 on microarray, primary screen, stem cell growth factor project, biochemical, small-molecule microarray, fluorescence 635/667 (AID 1064); conditions: higher = more signal;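 also: measures binding of the biotinylated anti-FSTL3 antibody to printed compounds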
# [2] = binders from COS7 lysate, DM2A8 probe, primary screen, torsin A project, cell lysate, small-molecule microarray, fluorescence 635/667 (AID 1065); conditions: higher = more signal, COS7 lysate expressing mutant human TOR1A
# [3] = binders of probe aFGF2 on microarray, primary screen, stem cell growth factor project, biochemical, small-molecule microarray, fluorescence 635/667 (AID 1067); conditions: higher = more signal;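 also: measures binding of biotinylated aFGF2 protein to printed compounds on slides; z-score merges feature fluorescence and signal-to-noise across triplicate slides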
# [4] = binders of probe aFGF10 on microarray, primary screen, stem cell growth factor project, biochemical, small-molecule microarray, fluorescence 635/667 (AID 1071); conditions: higher = more signal;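 also: score merges 667 nm spot intensity and signal to noise from triplicate slides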
# [5] = molecular target: Neurogenic locus notch homolog protein 2 (Homo sapiens) (UniProt Q04721); assay: Notch2 binders on small-molecule microarrays, primary screen, biochemical, small-molecule microarray, 635 nm fluorescence, stem cell growth factors (AID 1073); conditions: Notch2 binding, higher = more signal
# [6] = molecular target: Pro-neuregulin-1, membrane-bound isoform (Homo sapiens) (UniProt Q02297); assay: NRG1 binders on small-molecule microarrays, primary screen, psychiatric disease protein project, biochemical, small-molecule microarray, fluorescence 635/667 (AID 1075); conditions: NRG1 binding, 635 nm fluorescence, higher = more signal;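 also: score combines 667 nm spot fluorescence with signal to noise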
# Pro-neuregulin-1, membrane-bound isoform (Homo sapiens), sequence (Q02297 whole entry, looked up, the tested form may be a part, canonical isoform): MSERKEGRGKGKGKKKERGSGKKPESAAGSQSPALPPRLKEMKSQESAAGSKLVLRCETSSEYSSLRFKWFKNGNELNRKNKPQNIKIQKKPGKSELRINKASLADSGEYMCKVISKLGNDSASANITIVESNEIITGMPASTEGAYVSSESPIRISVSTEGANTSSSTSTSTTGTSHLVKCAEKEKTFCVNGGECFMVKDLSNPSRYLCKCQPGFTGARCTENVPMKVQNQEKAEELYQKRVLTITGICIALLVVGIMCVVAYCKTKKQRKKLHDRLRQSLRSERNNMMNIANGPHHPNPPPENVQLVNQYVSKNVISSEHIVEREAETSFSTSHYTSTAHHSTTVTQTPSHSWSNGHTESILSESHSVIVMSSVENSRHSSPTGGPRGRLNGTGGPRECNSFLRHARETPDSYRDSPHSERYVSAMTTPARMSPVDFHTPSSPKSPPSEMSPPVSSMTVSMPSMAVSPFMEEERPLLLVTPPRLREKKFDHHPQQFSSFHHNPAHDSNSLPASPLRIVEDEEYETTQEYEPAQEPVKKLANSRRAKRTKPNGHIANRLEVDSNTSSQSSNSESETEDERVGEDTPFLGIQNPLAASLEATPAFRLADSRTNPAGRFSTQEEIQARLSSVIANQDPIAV
# [7] = tested on: Neuregulin-1 EGF-like domain; assay: binders of neuregulin-1 EGF-like domain, primary screen, biochemical, small-molecule microarray, 635 nm fluorescence (AID 1081); conditions: small-molecule microarray binding, higher = more signal;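 also: binding of the protein to compounds printed on small-molecule microarray slides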
# [8] = FRG1 promoter luciferase signal modulators, primary screen, FRG1 inhibition for FSHD, cell-based, C2C12 myotubes, firefly/Renilla luciferase, luminescence (AID 1084); conditions: higher = more signal, called active from +8 up or from −8 down
# [9] = binders of probe aFST on microarray, primary screen, stem cell growth factor project, biochemical, small-molecule microarray, fluorescence 635/667 (AID 1086); conditions: higher = more signal;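 also: score merges 667 nm fluorescence with signal-to-noise of each printed compound spot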
# [10] = binders of probe aHhip on microarray, primary screen, stem cell growth factor project, biochemical, small-molecule microarray, fluorescence 635/667 (AID 1087); conditions: higher = more signal;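 also: score merges spot fluorescence at 667nm with spot signal to noise ratio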
# [11] = tested on: PRMT1 (protein arginine N-methyltransferase 1); assay: PRMT1 binders on small-molecule microarrays, primary screen, biochemical, small-molecule microarray, 635 nm fluorescence (AID 1088); conditions: small-molecule microarray binding, higher = more signal;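 also: binding of Prmt1 protein to compounds spotted on small-molecule microarray slides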
# [12] = yeast growth modulation, basal conditions, primary screen, YJM789 clinical isolate, OD600, 24 h (AID 1089);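 also: growth of clinical yeast isolate S. cerevisiae YJM 789 seeded 1000 cells per well; test concentration not given here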; conditions: S. cerevisiae YJM789 growth, higher = more signal, called active from +8 up or from −8 down
# [13] = fission yeast growth modulation, primary screen, strain 972, OD600, 24 h, no modulator (AID 1090);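 also: basal condition with compound alone and no growth modifier present; test concentration not given here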; conditions: S. pombe 972 growth, higher = more signal, called active from +8 up or from −8 down
# [14] = S. cerevisiae growth modulation with rapamycin, primary screen, strain BY4716, OD600, 96 h (AID 1091); conditions: higher = more signal, called active from +8 up or from −8 down; also: test concentration not given here
# [15] = molecular target: Torsin-1A-interacting protein 2 (Homo sapiens) (UniProt Q8NFQ8); assay: LULL1 binders on small-molecule microarray, primary screen, cell lysate, human LULL1 lysate, 635/667 nm fluorescence (AID 1092); conditions: hLULL1 lysate binding, 635 nm fluorescence, higher = more signal;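 also: probe is lysate of COS7 cells overexpressing human LULL1; score merges per-feature 667 nm fluorescence with signal-to-noise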
# Torsin-1A-interacting protein 2 (Homo sapiens), sequence (Q8NFQ8 whole entry, looked up): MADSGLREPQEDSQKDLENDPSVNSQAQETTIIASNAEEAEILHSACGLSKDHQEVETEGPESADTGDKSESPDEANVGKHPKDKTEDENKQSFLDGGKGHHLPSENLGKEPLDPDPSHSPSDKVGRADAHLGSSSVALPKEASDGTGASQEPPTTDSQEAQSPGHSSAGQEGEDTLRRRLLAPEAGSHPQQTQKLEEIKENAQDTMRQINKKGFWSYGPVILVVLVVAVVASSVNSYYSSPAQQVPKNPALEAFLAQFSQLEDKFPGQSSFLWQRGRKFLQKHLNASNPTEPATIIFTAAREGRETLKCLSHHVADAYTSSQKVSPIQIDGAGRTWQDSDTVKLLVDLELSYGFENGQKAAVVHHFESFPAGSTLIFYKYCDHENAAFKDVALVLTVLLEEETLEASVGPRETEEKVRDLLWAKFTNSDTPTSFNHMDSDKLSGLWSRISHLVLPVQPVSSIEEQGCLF
# [16] = E. coli growth modulation, two-sided OD650, primary screen, E. coli filamentation project, strain DRC41, 24 h (AID 1093); conditions: OD650, 24 h, higher = more signal, called active from +8 up or from −8 down;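 also: MC1000 strain lacking acrAB efflux and sulA so SOS filamentation is blocked; test concentration not given here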
# [17] = small-molecule microarray binders of probe aLefty2, primary screen, biochemical, biotinylated probe, 635/667 nm fluorescence (AID 1094); conditions: higher = more signal;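 also: score merges spot fluorescence near 667 nm with spot signal-to-noise ratio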
# [18] = tested on: Noggin (protein binding on small-molecule microarray); assay: Noggin binders on small-molecule microarray, primary screen, biochemical, 635/667 nm fluorescence (AID 1095); conditions: 635 nm fluorescence, higher = more signal;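 also: score merges 667 nm feature fluorescence with signal to noise over triplicate slides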
# [19] = molecular target: Neurogenic locus notch homolog protein 3 (Homo sapiens) (UniProt Q9UM47); assay: NOTCH3 binders on small-molecule microarray, primary screen, biochemical, 635/667 nm fluorescence (AID 1096); conditions: NOTCH3 binding, 635 nm fluorescence, higher = more signal
# Neurogenic locus notch homolog protein 3 (Homo sapiens), sequence (Q9UM47 whole entry, looked up): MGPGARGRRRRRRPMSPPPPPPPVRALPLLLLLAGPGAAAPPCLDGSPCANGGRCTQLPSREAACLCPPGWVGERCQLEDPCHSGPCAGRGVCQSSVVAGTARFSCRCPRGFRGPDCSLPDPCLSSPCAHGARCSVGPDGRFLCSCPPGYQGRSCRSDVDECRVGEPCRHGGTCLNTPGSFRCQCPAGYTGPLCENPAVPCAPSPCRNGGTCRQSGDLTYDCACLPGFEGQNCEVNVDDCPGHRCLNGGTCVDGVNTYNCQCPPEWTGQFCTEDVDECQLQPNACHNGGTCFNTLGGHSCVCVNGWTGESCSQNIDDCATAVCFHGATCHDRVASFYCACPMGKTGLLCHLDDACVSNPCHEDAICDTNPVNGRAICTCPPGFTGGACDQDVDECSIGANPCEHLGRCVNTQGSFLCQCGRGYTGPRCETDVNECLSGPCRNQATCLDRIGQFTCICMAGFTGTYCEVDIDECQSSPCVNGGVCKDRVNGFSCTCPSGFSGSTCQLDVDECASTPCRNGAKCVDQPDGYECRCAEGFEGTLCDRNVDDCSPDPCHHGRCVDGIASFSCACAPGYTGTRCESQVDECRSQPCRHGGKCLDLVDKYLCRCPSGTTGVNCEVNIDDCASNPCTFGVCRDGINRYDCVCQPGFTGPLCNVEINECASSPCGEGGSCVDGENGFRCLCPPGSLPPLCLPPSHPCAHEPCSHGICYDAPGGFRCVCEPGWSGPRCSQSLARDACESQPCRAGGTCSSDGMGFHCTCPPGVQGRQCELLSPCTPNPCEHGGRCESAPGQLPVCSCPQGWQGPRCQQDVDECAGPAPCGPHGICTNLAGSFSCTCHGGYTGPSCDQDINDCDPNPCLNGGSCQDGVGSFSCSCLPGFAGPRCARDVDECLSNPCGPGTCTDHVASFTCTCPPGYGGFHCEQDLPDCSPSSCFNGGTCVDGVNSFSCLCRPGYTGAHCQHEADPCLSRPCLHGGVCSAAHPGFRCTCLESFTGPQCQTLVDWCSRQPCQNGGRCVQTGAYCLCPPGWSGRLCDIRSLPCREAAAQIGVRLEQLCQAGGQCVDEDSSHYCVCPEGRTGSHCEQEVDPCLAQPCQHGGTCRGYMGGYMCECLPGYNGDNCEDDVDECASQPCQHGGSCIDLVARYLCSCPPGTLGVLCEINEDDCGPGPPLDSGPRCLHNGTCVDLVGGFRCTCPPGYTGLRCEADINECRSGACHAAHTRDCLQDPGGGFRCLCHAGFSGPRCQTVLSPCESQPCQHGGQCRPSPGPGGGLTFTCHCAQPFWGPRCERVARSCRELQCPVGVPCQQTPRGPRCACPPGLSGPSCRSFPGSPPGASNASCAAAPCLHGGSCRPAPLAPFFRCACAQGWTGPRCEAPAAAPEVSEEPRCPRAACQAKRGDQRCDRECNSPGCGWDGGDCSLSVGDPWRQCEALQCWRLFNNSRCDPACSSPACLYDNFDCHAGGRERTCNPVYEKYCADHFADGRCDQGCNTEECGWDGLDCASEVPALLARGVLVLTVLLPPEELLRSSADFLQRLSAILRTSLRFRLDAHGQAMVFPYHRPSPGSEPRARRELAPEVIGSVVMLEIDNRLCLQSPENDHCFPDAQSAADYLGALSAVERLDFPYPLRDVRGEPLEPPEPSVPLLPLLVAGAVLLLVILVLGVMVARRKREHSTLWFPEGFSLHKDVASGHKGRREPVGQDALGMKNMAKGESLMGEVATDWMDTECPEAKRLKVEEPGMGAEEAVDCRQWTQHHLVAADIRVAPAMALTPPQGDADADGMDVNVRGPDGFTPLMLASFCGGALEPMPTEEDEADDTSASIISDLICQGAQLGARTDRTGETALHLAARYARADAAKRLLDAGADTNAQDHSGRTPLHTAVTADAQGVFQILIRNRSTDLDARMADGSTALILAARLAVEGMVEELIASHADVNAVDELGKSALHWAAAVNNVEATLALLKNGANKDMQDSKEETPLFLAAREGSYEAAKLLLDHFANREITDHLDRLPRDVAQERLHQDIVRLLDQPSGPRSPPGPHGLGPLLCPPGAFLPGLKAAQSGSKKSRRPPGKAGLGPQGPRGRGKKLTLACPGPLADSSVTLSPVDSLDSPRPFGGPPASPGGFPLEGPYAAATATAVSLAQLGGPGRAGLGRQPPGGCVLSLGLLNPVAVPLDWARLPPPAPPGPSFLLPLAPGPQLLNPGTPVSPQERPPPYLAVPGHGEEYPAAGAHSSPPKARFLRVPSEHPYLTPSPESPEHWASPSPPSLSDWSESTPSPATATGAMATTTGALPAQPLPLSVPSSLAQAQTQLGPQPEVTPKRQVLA
# [20] = small-molecule microarray binders of probe aEGFR, primary screen, biochemical, biotinylated probe, 635/667 nm fluorescence (AID 1097); conditions: higher = more signal;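 also: probe is a biotinylated anti-EGFR antibody binding compounds printed on slides; score combines fluorescence near 667 nm and signal to noise of each spot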
SMILES,composite z-score [1],composite z-score [2],composite z-score [3],composite z-score [4],composite z-score [5],composite z-score [6],composite z-score [7],z-score [8],composite z-score [9],composite z-score [10],composite z-score [11],z-score [12],z-score [13],z-score [14],composite z-score [15],z-score [16],composite z-score [17],composite z-score [18],composite z-score [19],composite z-score [20]
CCOC(=O)NN=C1C[C@@H](O)[C@@H](O)[C@@H]2[C@@H]3C(=O)N([C@@H](C)c4ccccc4)C(=O)[C@@H]3CC[C@H]12,-0.322,-0.0183,-0.085,0.321,0.453,-0.0718,0.0602,-0.223 (inactive),0.252,0.138,0.215,-0.612 (inactive),0.366 (inactive),-0.222 (inactive),0.261,0.352 (inactive),-0.0458,0.264,0.507,0.0122
CCN1C(=O)[C@H]2[C@H]3[C@H](O)[C@H](O)CC(=NOC[C@H]4O[C@H](c5ccccc5)C=C[C@@H]4Oc4ccc(OC)cc4)[C@@H]3CC[C@H]2C1=O,-0.0474,0.174,0.0338,0.999,0.887,0.488,0.953,0.52 (inactive),0.0352,0.351,1.28,-0.125 (inactive),-0.653 (inactive),-0.175 (inactive),0.996,0.964 (inactive),-0.0271,0.738,1.11,-0.0085
Cc1ccc(S(=O)(=O)N[C@H]2COC(=O)CC=C[C@@H](C)COC(=O)CC=C[C@@H]2C)cc1,-0.537,0.604,-0.135,0.0963,-0.094,-0.326,-0.0175,0.999 (inactive),-0.135,-0.466,0.683,0.611 (inactive),0.174 (inactive),0.247 (inactive),-0.953,0.682 (inactive),0.296,1.8,-0.207,-0.281
CCOC(=O)[C@H](Cc1ccccc1)NC(=O)CCC1CC(OC(=O)NCc2cccc3ccccc23)CC2(CCCC(COC(=O)NCCC(C)C)O2)O1 (stereo not given in full),-0.499,0.283,-0.0895,0.0687,-0.756,-0.348,0.751,1.41 (inactive),-0.219,-0.0994,-0.923,-1.04 (inactive),-0.0031 (inactive),-1.36 (inactive),0.284,-0.444 (inactive),0.0062,0.0111,-0.435,-0.128
CO[C@H]1COC(=O)CC=C[C@H](C)[C@@H](OC)COC(=O)[C@H](C)COC(=O)CC=C[C@@H]1C,-0.687,1.34,-0.223,-0.562,-0.407,-0.785,-0.142,-0.387 (inactive),-0.176,0.0722,0.765,0.395 (inactive),-0.425 (inactive),0.567 (inactive),-0.344,0.683 (inactive),-0.268,1.76,-0.292,-0.0439
COC(=O)[C@@H]1CC[C@H](C)[C@@H](c2ccc(C)cc2)N1C(=O)c1ccc(C=NOC[C@@H](C)[C@H](OCc2ccccc2)C(C)C)cc1,-0.613,0.191,-0.0707,0.41,1.13,0.855,1,-0.229 (inactive),0.38,0.0373,1.55,-2.56 (inactive),-6.29 (inactive),-1.51 (inactive),1.3,0.862 (inactive),-0.244,0.573,1.09,0.102
COc1ccc(O[C@H]2C=C[C@@H](c3ccccc3)O[C@@H]2CON=CC[C@@H]2C=C[C@H](OC(C)=O)[C@@H](COC(C)=O)O2)cc1,-0.142,0.0191,-0.0667,0.138,-0.265,-0.364,-0.216,1.01 (inactive),0.388,-0.0994,0.15,0.507 (inactive),0.722 (inactive),0.721 (inactive),0.22,0.363 (inactive),-0.107,0.691,-0.22,-0.0267
Cc1cc2c(nc1C)CCCCN2CC(C)ON=C1[C@H]2CCn3c(=O)n(-c4ccccc4)c(=O)n3[C@H]2[C@H](O)[C@@H]2O[C@H]12 (stereo not given in full),-0.455,0.288,0.0051,0.756,0.942,-0.349,0.8,-0.446 (inactive),0.557,-0.0346,0.208,0.678 (inactive),-0.167 (inactive),0.103 (inactive),0.998,0.777 (inactive),0.106,0.439,0.258,-0.0922
O=C1[C@H]2[C@H]3[C@H](O)[C@H](O)CC(=NOC[C@@H](O)COCc4ccco4)[C@H]3CC[C@H]2C(=O)N1c1ccc(F)cc1F,-0.191,0.862,-0.142,0.0434,-0.853,-0.452,1.23,-1.53 (inactive),-0.999,-0.0047,-0.012,-3.68 (inactive),-1.99 (inactive),-1.97 (inactive),-0.701,-1.13 (inactive),-0.469,-0.349,-0.927,-0.165
COC(=O)[C@H](C)NC(=O)CCC1CC(OC(=O)NCc2ccc3c(c2)OCO3)CC2(CCCC(COC(=O)NCCc3ccccc3OC)O2)O1 (stereo not given in full),-0.587,0.172,-0.171,0.16,0.138,0.597,0.751,1.06 (inactive),-0.17,0.0274,0.472,-1.21 (inactive),0.124 (inactive),-0.167 (inactive),1.89,0.872 (inactive),-0.166,0.181,0.0607,-0.0798

# From PubChem BioAssay
